Source: ChEMBL document CHEMBL1961873, “Compounds: GSK PKIS; Assays: Nanosyn kinase panel” (2012)

Columns and labels:
[1] = biological target: Tyrosine-protein kinase Fyn (Homo sapiens) (UniProt P06241); conditions: at 1 µM
[2] = biological target: Tyrosine-protein kinase HCK (Homo sapiens) (UniProt P08631); conditions: at 0.1 µM
[3] = biological target: Tyrosine-protein kinase HCK (Homo sapiens) (UniProt P08631); conditions: at 1 µM
[4] = biological target: Insulin-like growth factor 1 receptor (Homo sapiens) (UniProt P08069); conditions: at 0.1 µM
[5] = biological target: Insulin-like growth factor 1 receptor (Homo sapiens) (UniProt P08069); conditions: at 1 µM
[6] = biological target: Insulin receptor (Homo sapiens) (UniProt P06213); conditions: at 0.1 µM
[7] = biological target: Insulin receptor (Homo sapiens) (UniProt P06213); conditions: at 1 µM
[8] = biological target: Insulin receptor-related protein (Homo sapiens) (UniProt P14616); conditions: at 0.1 µM
[9] = biological target: Insulin receptor-related protein (Homo sapiens) (UniProt P14616); conditions: at 1 µM
[10] = biological target: T1, Tyrosine-protein kinase ITK/TSK (Homo sapiens) (UniProt Q08881); conditions: at 0.1 µM;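 note: mean percent inhibition of ITK from the GSK PKIS screen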
T1 sequence (whole entry): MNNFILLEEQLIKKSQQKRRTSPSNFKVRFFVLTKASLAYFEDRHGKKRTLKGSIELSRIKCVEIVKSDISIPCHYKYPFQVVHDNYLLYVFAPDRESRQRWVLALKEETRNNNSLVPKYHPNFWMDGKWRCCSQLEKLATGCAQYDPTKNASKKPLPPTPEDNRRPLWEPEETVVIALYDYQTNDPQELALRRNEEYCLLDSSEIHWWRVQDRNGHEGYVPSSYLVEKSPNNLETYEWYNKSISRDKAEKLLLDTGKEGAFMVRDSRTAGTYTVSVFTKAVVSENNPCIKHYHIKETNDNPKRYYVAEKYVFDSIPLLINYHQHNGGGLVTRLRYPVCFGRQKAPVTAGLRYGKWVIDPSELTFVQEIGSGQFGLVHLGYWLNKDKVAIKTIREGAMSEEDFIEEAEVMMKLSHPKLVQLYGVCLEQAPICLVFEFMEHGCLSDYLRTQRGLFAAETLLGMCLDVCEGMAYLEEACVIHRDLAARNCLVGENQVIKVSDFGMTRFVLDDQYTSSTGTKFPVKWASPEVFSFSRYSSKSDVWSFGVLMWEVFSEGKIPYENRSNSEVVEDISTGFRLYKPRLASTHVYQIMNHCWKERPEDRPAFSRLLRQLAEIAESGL

Sequence of Tyrosine-protein kinase HCK (Homo sapiens) (P08631 2-526 limits assumed): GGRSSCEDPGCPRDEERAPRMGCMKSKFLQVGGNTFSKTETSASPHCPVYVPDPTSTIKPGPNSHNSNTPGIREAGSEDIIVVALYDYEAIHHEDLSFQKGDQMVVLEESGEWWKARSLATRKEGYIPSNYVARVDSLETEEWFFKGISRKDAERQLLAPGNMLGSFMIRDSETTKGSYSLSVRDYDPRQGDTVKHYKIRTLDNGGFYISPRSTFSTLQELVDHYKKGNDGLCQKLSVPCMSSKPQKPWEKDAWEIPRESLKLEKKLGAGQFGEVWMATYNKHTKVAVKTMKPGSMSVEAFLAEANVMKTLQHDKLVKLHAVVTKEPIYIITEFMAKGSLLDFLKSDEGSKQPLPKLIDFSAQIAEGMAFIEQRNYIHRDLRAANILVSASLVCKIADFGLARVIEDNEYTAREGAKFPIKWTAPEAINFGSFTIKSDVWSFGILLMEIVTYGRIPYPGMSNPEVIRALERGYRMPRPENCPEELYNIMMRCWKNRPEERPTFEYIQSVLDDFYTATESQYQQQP
Sequence of Insulin-like growth factor 1 receptor (Homo sapiens) (P08069 31-736 limits assumed): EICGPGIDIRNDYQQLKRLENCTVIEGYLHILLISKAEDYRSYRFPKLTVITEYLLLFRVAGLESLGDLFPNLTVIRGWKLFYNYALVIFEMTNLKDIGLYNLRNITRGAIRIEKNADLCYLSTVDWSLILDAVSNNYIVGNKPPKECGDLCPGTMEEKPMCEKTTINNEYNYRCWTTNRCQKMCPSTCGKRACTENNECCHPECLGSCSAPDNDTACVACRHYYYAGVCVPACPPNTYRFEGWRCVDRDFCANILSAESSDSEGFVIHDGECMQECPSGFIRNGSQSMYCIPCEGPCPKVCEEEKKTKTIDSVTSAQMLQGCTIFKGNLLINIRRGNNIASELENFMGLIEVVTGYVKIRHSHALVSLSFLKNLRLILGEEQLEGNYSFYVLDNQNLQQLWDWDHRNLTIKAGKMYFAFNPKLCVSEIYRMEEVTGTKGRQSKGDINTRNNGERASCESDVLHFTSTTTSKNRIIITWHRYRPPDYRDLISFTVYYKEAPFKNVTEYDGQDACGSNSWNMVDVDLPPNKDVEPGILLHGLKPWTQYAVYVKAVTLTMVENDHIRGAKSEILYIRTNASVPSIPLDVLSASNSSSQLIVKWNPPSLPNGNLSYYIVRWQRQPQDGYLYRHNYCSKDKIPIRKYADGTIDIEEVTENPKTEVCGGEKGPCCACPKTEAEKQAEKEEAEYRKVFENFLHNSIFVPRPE
Sequence of Insulin-like growth factor 1 receptor (Homo sapiens) (P08069 741-1367 limits assumed): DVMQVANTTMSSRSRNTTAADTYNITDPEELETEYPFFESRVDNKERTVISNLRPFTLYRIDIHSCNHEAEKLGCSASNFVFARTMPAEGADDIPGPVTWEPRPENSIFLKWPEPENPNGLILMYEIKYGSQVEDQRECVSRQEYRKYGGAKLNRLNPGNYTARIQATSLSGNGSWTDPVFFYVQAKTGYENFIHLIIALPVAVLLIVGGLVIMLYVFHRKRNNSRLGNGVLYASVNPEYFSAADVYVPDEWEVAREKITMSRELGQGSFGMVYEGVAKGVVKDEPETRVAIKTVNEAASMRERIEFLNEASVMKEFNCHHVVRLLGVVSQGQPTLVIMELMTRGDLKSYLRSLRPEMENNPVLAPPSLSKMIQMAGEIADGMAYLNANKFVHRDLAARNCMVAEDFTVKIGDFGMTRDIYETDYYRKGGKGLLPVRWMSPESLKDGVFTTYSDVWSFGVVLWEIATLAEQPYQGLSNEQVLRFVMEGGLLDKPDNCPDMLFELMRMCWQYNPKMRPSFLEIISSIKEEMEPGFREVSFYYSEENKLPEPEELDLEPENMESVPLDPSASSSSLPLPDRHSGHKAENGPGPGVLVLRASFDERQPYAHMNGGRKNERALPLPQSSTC
Sequence of Tyrosine-protein kinase Fyn (Homo sapiens) (P06241 2-537 limits assumed): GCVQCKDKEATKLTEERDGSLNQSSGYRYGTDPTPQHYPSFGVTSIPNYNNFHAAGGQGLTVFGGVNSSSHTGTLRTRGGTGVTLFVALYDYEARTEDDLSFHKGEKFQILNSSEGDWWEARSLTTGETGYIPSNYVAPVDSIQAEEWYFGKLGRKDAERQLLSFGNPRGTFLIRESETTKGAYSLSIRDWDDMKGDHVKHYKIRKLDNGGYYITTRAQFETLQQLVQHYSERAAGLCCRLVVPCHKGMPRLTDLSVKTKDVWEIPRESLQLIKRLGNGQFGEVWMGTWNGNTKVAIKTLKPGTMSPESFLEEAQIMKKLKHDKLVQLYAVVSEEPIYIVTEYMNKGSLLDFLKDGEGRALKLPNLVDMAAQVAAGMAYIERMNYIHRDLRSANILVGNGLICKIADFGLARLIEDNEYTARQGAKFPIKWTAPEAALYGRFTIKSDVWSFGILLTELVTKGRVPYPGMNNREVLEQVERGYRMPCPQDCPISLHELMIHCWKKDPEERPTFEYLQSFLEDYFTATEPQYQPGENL
Sequence of Insulin receptor-related protein (Homo sapiens) (P14616 27-742 limits assumed): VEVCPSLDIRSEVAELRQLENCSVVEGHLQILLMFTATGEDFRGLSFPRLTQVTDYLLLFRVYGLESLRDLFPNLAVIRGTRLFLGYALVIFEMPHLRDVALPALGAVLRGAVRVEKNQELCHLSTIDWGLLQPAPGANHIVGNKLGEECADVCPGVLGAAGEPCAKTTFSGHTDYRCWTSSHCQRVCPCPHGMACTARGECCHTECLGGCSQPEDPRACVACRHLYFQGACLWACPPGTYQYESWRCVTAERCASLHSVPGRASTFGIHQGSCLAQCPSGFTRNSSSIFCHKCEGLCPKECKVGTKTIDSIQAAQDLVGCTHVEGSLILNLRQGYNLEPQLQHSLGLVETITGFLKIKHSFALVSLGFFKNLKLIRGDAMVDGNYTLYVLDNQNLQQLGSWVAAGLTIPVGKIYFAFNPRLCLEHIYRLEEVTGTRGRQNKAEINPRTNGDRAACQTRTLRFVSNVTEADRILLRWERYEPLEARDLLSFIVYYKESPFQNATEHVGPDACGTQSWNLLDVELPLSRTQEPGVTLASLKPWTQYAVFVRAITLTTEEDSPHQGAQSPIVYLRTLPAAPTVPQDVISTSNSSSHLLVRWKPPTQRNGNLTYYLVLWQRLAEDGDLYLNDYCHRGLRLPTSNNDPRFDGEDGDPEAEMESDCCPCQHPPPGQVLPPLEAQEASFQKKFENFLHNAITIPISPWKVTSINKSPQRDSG
Sequence of Insulin receptor-related protein (Homo sapiens) (P14616 747-1297 limits assumed): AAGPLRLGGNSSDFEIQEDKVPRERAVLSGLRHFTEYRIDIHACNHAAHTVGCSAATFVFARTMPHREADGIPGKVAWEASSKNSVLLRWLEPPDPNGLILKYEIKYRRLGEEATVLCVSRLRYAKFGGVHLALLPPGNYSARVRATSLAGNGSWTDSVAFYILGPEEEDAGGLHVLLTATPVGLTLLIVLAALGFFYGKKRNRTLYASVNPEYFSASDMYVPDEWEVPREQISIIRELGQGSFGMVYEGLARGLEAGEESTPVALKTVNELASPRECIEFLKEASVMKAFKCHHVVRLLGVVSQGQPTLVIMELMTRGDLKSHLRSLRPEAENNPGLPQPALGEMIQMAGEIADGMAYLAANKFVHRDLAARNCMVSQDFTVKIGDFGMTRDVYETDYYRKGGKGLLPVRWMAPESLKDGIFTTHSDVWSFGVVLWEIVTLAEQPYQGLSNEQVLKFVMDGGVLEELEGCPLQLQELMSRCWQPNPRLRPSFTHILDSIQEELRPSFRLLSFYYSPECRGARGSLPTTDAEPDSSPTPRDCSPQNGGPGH
Sequence of Insulin receptor (Homo sapiens) (P06213 28-758 limits assumed): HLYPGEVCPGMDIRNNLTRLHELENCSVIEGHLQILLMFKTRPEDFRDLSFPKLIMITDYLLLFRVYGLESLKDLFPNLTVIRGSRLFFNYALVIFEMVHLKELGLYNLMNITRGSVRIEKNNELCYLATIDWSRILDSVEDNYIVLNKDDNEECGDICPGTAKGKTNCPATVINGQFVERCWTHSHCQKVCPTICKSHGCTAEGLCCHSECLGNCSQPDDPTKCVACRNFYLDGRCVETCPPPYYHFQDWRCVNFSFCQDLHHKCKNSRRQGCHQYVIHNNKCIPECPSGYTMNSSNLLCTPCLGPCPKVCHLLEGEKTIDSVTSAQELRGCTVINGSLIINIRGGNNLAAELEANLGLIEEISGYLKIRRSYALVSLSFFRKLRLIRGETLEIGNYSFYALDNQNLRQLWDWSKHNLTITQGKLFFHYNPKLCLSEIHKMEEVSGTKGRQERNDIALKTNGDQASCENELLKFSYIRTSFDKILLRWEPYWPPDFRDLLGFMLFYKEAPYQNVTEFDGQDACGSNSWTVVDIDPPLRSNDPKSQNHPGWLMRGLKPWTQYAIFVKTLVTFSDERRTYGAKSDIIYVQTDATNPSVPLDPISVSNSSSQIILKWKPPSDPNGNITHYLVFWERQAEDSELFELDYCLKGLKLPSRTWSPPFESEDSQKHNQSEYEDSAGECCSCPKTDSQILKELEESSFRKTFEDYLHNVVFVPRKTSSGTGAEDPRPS
Sequence of Insulin receptor (Homo sapiens) (P06213 763-1382 limits assumed): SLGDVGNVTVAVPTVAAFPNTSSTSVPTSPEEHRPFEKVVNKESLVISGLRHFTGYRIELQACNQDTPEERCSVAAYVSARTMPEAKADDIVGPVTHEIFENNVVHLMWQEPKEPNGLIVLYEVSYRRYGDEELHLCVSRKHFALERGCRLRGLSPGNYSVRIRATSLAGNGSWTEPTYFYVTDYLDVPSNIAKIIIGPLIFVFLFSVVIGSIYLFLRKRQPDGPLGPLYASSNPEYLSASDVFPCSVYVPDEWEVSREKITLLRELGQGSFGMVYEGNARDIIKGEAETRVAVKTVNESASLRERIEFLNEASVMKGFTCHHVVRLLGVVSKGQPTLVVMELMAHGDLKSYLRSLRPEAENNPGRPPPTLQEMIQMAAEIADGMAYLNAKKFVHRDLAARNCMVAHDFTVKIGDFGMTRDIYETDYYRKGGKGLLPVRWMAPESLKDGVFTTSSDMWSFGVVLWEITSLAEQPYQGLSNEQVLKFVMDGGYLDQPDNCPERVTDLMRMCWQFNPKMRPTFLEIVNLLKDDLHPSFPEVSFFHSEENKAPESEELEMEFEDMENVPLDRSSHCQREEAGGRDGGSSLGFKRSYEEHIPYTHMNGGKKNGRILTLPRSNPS

Compound | inhibition [1] | inhibition [2] | inhibition [3] | inhibition [4] | inhibition [5] | inhibition [6] | inhibition [7] | inhibition [8] | inhibition [9] | inhibition [10]
N#Cc1cccc(Nc2nccc(-c3cnn4ncccc34)n2)c1 | 39.2% | 7.16% | 35.9% | 8.04% | 38.2% | 9.03% | 40.9% | 3.98% | 10.8% | 2.91%
COC(=O)c1cncc(/C=C/c2c(C)cc(O)cc2C)c1 | 20% | 8.77% | 37.5% | 2.87% | 2.99% | 3.1% | 0.15% | 5.13% | 2.83% | 0.96%
COc1cccc(-n2nc(C)c3c(N/N=C(\C)c4ccncc4)ncnc32)c1 | 4.54% | 1.01% | 3.38% | -0.28% | 0.73% | 2.42% | 0.25% | -2% | -2.33% | 0.43%
Nc1nccc(-c2c(-c3ccc(F)cc3)nn3cc(C(F)(F)F)ccc23)n1 | 2.33% | -0.1% | -0.25% | -1.56% | 1.35% | 1.38% | 2.01% | 1.17% | 1.01% | -1.78%
c1ccc(Cc2nc3ccc(Nc4ncnc5ccccc45)cc3[nH]2)cc1 | 5.58% | 3.53% | 11.5% | 2.6% | 3.88% | 3.54% | 8.19% | 2.51% | 3.31% | 0.82%
NS(=O)(=O)c1cccc(Nc2cc(-c3ccc(F)cc3)n[nH]2)c1 | 5.32% | 3.23% | 7.76% | 0.35% | 1.22% | 0.86% | 1.03% | 1.9% | 2.3% | 1.67%
CN(C)C(=O)O[C@@H]1CN[C@@H](C#Cc2cc3ncnc(Nc4ccc(OCc5cccc(F)c5)c(Cl)c4)c3s2)C1 | 3.53% | 1.53% | 4.13% | -0.74% | 0% | 0.78% | 1.75% | -1.28% | 0.29% | 0.62%
CN(C)c1cc2c(Nc3ccc4c(cnn4Cc4ccccc4)c3)ncnc2cn1 | 15.3% | 7.12% | 19.9% | 0.45% | 2.94% | 5.08% | 6.13% | 1.7% | 0.35% | 1.37%
Cc1ccc(O)cc1Nc1ccnc2ccc(S(C)(=O)=O)cc12 | 94.1% | 87.2% | 89.9% | 4.41% | 3.85% | 6.63% | 8.39% | 3.29% | 3.19% | 1.1%
O=C(Nc1ccc(Oc2ccc3[nH]c(NC(=O)c4ccco4)nc3c2)cc1)Nc1cc(C(F)(F)F)ccc1F | 19.9% | 7.54% | 47.3% | -8.65% | -5.27% | 1.23% | 1.66% | 0.43% | 0.25% | -2.86%
CN(C)CCCn1c(-c2nonc2N)nc2cnccc21 | 1.87% | 5.43% | 6.49% | 10.2% | 9.74% | 7.05% | 4.75% | 2.59% | 4.16% | 1.43%
Cc1cc(-c2ccccn2)cc(C)c1/C=C/c1cncc(-c2nn[nH]n2)c1 | 9.92% | 7.16% | 17.3% | 16.5% | 10.9% | 5.7% | 5.57% | 0.66% | 2.24% | 0.82%
Oc1cccc(-c2nc(-c3ccccc3)[nH]c2-c2ccncc2)c1 | 17.9% | 13.7% | 51.2% | 2.68% | 5.15% | 1.16% | 2.18% | 2.79% | 0.88% | 1.78%
OCc1ccc(-c2nc(-c3ccccn3)c(-c3ccc4c(c3)OCO4)[nH]2)cc1 | 5.01% | 9.2% | 9.7% | 1.56% | 4.7% | 3.33% | 2.79% | 4.43% | 1.6% | 1.59%
Nc1ccc(C#Cc2cncnc2Nc2ccc(OCc3cccc(F)c3)c(Cl)c2)cc1 | 1.14% | 4.6% | 5.04% | 1.78% | -0.29% | 1.22% | 2.12% | 2.27% | 2.76% | 0.59%
Cc1ccc2c(-c3ccnc(Nc4ccc5c(c4)OCCO5)n3)c(-c3ccc(C(F)(F)F)cc3)nn2n1 | 5.39% | 1.01% | 2.01% | -4.21% | 0.39% | -0.36% | 1.45% | 1.35% | 0.34% | -1.23%
COc1ccc2ncnc(Nc3ccc(OCc4ccccc4)cc3)c2c1 | 10.2% | 2.78% | 8.33% | 0.69% | 0.08% | 0.98% | 3.05% | 1.39% | 2.07% | 0.5%

Compound | inhibition [1] | inhibition [2] | inhibition [3] | inhibition [4] | inhibition [5] | inhibition [6] | inhibition [7] | inhibition [8] | inhibition [9] | inhibition [10]
COc1cc2ncnc(Nc3ccc(C)c(O)c3)c2cc1OC | 56.2% | 44.9% | 75.1% | 12.2% | 11% | 5.04% | 6.96% | 2.18% | 3.05% | 1.63%
CCS(=O)(=O)c1ccc(OC)c(Nc2nccc(N(C)c3ccc4c(C)n[nH]c4c3)n2)c1 | 65% | 39.5% | 72.1% | 12.5% | 12.5% | 3.36% | 4.35% | 1.12% | 4.55% | 0.31%
Cc1ccc2c(-c3ccnc(Nc4cccc(C(F)(F)F)c4)n3)c(-c3ccccc3)nn2n1 | 61% | 11.3% | 45.1% | 2.54% | 4.76% | 8.09% | 24.8% | 2.33% | 6.16% | 1.33%
N#Cc1c(NC(=O)c2ccccc2F)sc2c1CCCC2 | 3.17% | -1.54% | 0.95% | -4.1% | 0.01% | 1.34% | -1.12% | -1.06% | -1.27% | -1%
Cc1cc(Cl)cc2c1NC(=O)C2=NNc1ccc(S(N)(=O)=O)cc1 | 3.01% | 2.49% | 4.3% | 2.32% | 0.19% | 2.78% | 4.18% | -0.92% | 1.47% | 1.14%
NC(=O)c1sc(-n2cnc3ccccc32)cc1OCc1ccccc1Br | 6.19% | 4.21% | 7.03% | 1.53% | 3.04% | 3.07% | 5.25% | 1.82% | 3.4% | 1.35%
NS(=O)(=O)c1ccc(N/N=C2\C(=O)Nc3ccc(Cl)cc32)cc1 | 8.06% | 5% | 11.4% | 6.7% | 4.64% | 1.04% | 2.77% | 3.26% | 3.42% | 0.97%
NS(=O)(=O)c1ccc(Nc2cc(-c3cccc(O)c3)n[nH]2)cc1 | 2.45% | 5.06% | 11.7% | 5.98% | 5.23% | 3.33% | 3.4% | 6.28% | 2.76% | 2.78%
ON=C1CCc2cc(-c3nc(C4CCNCC4)[nH]c3-c3ccncc3)ccc21 | 0.87% | 0.2% | 4.24% | -1.78% | -0.56% | 1.61% | -0.75% | -1.51% | -0.82% | 0.74%
CC(C)c1ccc2c(c1)NC(=O)/C2=N/Nc1ccc(S(N)(=O)=O)cc1 | 7.54% | 0.57% | 11% | -0.14% | 1.33% | 4% | 1.87% | -1.32% | -1.93% | 0.01%
CN1CCN(C(=O)c2ccc(NC(=O)Nc3ccc(N(C)c4ccnc(Nc5ccc(CS(C)(=O)=O)cc5)n4)cc3)cc2)CC1 | 8.13% | 3.98% | 22.7% | 3.48% | 6.42% | 4.81% | 10.6% | -0.19% | 2.44% | 6.56%
NS(=O)(=O)c1cccc(-c2cc3ccncc3cc2OCc2ccccc2)c1 | 4.87% | 7.87% | 11.1% | 9.68% | 10.4% | 2.6% | 4.4% | 2.82% | 1.54% | 1.77%
CCCN1CCCC(c2ccc(Nc3nc(Nc4cc(F)ccc4C(N)=O)c4cc[nH]c4n3)c(OC)c2)C1 (stereo not given) | 16.1% | 7.06% | 11.9% | 93% | 94.8% | 98.9% | 96.2% | 93.7% | 97% | 2.35%
C[C@@H](Oc1cc(-n2cnc3ccc(OC[C@@H](O)CO)cc32)sc1C(N)=O)c1ccccc1Cl | 5.15% | -0.15% | 6.39% | -1.52% | -0.34% | 0.87% | 0.26% | -2.17% | -2.11% | 0.28%
CN(c1ccc(NC(=O)Nc2ccc(OC(F)(F)F)cc2)cc1)c1ccnc(Nc2cccc(S(N)(=O)=O)c2)n1 | 53.5% | 25.2% | 77.3% | -1.04% | 0.46% | 1.9% | 2.39% | 0.67% | 3.26% | 10.6%
COc1ccc(-c2nn3ncccc3c2-c2ccnc(Nc3cccc(C(F)(F)F)c3)n2)cc1 | 7.59% | 4.3% | 8.02% | -1.5% | 0.2% | 0.4% | 2.59% | 1.52% | 1.54% | 0.45%
NS(=O)(=O)c1ccc(-c2cc3ccncc3cc2OCc2ccccc2)cc1 | 3.52% | 4.9% | 6.46% | 1.47% | 2.17% | 4.34% | 5.38% | 2.36% | 2.61% | 0.77%
